# Reference: the antibiotic and cytotoxicity screens of Wong et al. (2023)
# The campaign covered roughly 39,000 compounds. About 3,300 (8.5%) were called active. Shown is part of a subset that was picked to be rich in actives.
# Tested on: HepG2
# Experiment: cytotoxicity call (relative viability < 0.9)
# Settings: 10 µM
row,SMILES,cytotoxicity call
1,C[C@H](CO)N1C[C@H](C)[C@H](CN(C)C(=O)Nc2cccc3ccccc23)Oc2ccc(NC(=O)Nc3ccccc3)cc2CC1=O,inactive
2,C[C@@H]1CCCCO[C@@H](CN(C)CC2CCCCC2)[C@@H](C)CN([C@@H](C)CO)C(=O)c2cc(NC(=O)NC3CCCCC3)ccc2O1,inactive
3,CC(C)c1ccc(/C=C/C(=O)O)cc1,inactive
4,CC(=O)N[C@H]1[C@H](O[C@H]2CC[C@]3(C)[C@H]4CC=C5[C@@H]6CC(C)(C)CC[C@]6(C(=O)O[C@H]6OC[C@@H](O)[C@@H](O)[C@@H]6O)[C@@H](O)C[C@@]5(C)[C@]4(C)CC[C@H]3C2(C)C)O[C@H](CO[C@H]2OC[C@@H](O)[C@@H](O[C@H]3OC[C@@H](O)[C@@H](O)[C@@H]3O)[C@@H]2O)[C@@H](O[C@@H]2O[C@@H](C)[C@H](O)[C@@H](O)[C@H]2O[C@@H]2O[C@@H](C)[C@H](O)[C@@H](O)[C@H]2O)[C@@H]1O,active
5,C[C@@H]1CN([C@H](C)CO)C(=O)c2cc(NC(=O)C3CC3)ccc2O[C@H]1CN(C)Cc1ccc(Oc2ccccc2)cc1,inactive
6,CCOC(=O)c1c(CN2CCN(Cc3ccccc3)CC2)n(-c2ccccc2)c2cc(Br)c(O)cc12,inactive
7,Cc1ccc(S(=O)(=O)Nc2ccc3c(c2)C(=O)N([C@@H](C)CO)C[C@H](C)[C@H](CN(C)C(=O)Nc2c(C)noc2C)OCCCC[C@H](C)O3)cc1,inactive
8,C[C@H](CO)N1C[C@H](C)[C@@H](CN(C)C(=O)Nc2cccc3ccccc23)Oc2ccc(NC(=O)C3CCCCC3)cc2C1=O,inactive
9,C[C@H](CO)N1C[C@H](C)[C@H](CN(C)C(=O)NC2CCCCC2)OCCCC[C@H](C)Oc2ccc(NC(=O)NC3CCCCC3)cc2C1=O,inactive
10,C[C@@H]1CCCCO[C@@H](CN(C)S(=O)(=O)c2ccc(Cl)cc2)[C@@H](C)CN([C@@H](C)CO)C(=O)c2cc(NS(=O)(=O)c3ccc(F)cc3)ccc2O1,active
11,C[C@@H]1CCCCO[C@H](CN(C)C(=O)C2CCCCC2)[C@@H](C)CN([C@@H](C)CO)C(=O)c2cc(NC(=O)CCC(F)(F)F)ccc2O1,inactive
12,C[C@@H]1CCCCO[C@@H](CN(C)Cc2ccc(C(F)(F)F)cc2)[C@@H](C)CN([C@H](C)CO)C(=O)c2cc(NC(=O)Nc3ccc(F)cc3)ccc2O1,inactive
13,COC1=C2C[C@@H](C)C[C@H](OC)[C@H](O)[C@@H](C)/C=C(\C)[C@H](OC(N)=O)[C@@H](OC)/C=C\C=C(/C)C(=O)NC(=CC1=O)C2=O,active
14,COc1cc2ccnc(CCCN)c2cc1OC,inactive
15,C[C@H](CO)N1C[C@H](C)[C@@H](CN(C)C(=O)c2cccc(F)c2)Oc2cc(C#CC3CC3)ccc2S1(=O)=O,inactive
16,C[C@@H]1CN([C@H](C)CO)C(=O)c2cc(NC(=O)c3ccccc3)ccc2O[C@@H](C)CCCCO[C@@H]1CN(C)C(=O)Nc1cccc2ccccc12,inactive
17,CC(N)(Cc1ccc(O)c(O)c1)C(=O)O (centres undefined) [listing 1 of 2 here],inactive
18,C[C@@H]1CN([C@H](C)CO)C(=O)Cc2cc(NC(=O)Nc3ccc(C(F)(F)F)cc3)ccc2O[C@H]1CN(C)C(=O)Nc1ccc(F)cc1,inactive
19,COCC(=O)Nc1ccc2c(c1)OC[C@H](C)N(C(=O)Cc1ccccn1)C[C@H](C)[C@H](OC)CN(C)C2=O,inactive
20,C=CCC[C@@H](Cc1ccc(F)cc1)C(=O)OC[C@@H](Cc1c[nH]c2ccccc12)NC(=O)[C@H](CC=C)CC(=O)N(CCO)Cc1ccccc1,active
21,CC(C)(C)c1ccc(CSCc2nc3ccccc3[nH]2)cc1,active
22,COc1ccc(S(=O)(=O)Nc2cccc3c2O[C@@H](CN(C)S(=O)(=O)c2cn(C)cn2)[C@H](C)CN([C@@H](C)CO)C3=O)cc1,inactive
23,C[C@H](CO)N1C[C@H](C)[C@@H](CN(C)S(=O)(=O)c2ccccc2)Oc2ccc(NC(=O)Nc3cccc4ccccc34)cc2C1=O,inactive
24,C[C@@H]1CN([C@H](C)CO)C(=O)c2c(c3ccccc3n2C)-c2ccccc2CO[C@@H]1CN(C)S(=O)(=O)c1ccc(Cl)cc1,inactive
25,C[C@@H]1CN([C@H](C)CO)C(=O)Cc2cc(NS(=O)(=O)c3ccc(Cl)cc3)ccc2O[C@H]1CN(C)Cc1ccc(Cl)c(Cl)c1,inactive

row,SMILES,cytotoxicity call
1,CC(C)NC(=O)N(C)C[C@H]1Oc2ccc(NC(=O)Cc3ccccc3)cc2C(=O)N([C@H](C)CO)C[C@H]1C,inactive
2,C[C@H](CO)N1C[C@H](C)[C@@H](CN(C)Cc2ccncc2)Oc2c(NC(=O)c3ccncc3)cccc2C1=O,inactive
3,O=C(CN1CCOCC1)NCC[C@@H]1CC[C@@H](NC(=O)c2ccc3c(c2)OCO3)[C@H](CO)O1,inactive
4,C[C@@H]1CN([C@@H](C)CO)S(=O)(=O)c2ccc(C#CC3CC3)cc2O[C@H]1CN(C)C(=O)c1cccc(F)c1,inactive
5,C[C@H]1CN([C@@H](C)CO)C(=O)Cc2cc(NC(=O)Nc3cccc4ccccc34)ccc2O[C@H]1CN(C)Cc1ccc(Oc2ccccc2)cc1,active
6,CCS(=O)(=O)Nc1ccc2c(c1)C(=O)N(C)[C@@H]1CC[C@H](CC(=O)N[C@H]3CCN(Cc4ccccc4)C3)O[C@H]1CO2,inactive
7,C[C@@H]1CN([C@@H](C)CO)C(=O)c2cc(NC(=O)CCCN(C)C)ccc2O[C@H]1CN(C)S(=O)(=O)c1ccc(F)cc1,inactive
8,COc1ccc([Si](C)(C)[C@H]2[C@H](CC(=O)N3Cc4ccccc4C[C@H]3CO)O[C@@]3(C(=O)N(Cc4ccc(N5CCOC5=O)cc4)c4ccccc43)[C@@H]2C)cc1,active
9,C[C@@H]1CN([C@H](C)CO)C(=O)c2cc(NC(=O)NC3CCCCC3)ccc2O[C@H]1CN(C)Cc1ccc(Oc2ccccc2)cc1,inactive
10,COc1ccc(NC(=O)Nc2ccc3c(c2)[C@@H]2C[C@@H](CC(=O)NCC(F)(F)F)O[C@@H](CO)[C@@H]2O3)cc1,inactive
11,O=C1N[C@H](Cc2c[nH]c3ccccc23)COC(=O)[C@H](Cc2ccc(F)cc2)CC=CC[C@@H]1CC(=O)N(CCO)Cc1ccccc1,inactive
12,C[C@H]1CN([C@@H](C)CO)C(=O)c2cccc(NC(=O)Nc3ccc(F)cc3)c2O[C@H]1CN(C)S(C)(=O)=O,inactive
13,C[C@@H]1CCCCO[C@H](CN(C)C(=O)c2ccccc2)[C@@H](C)CN([C@@H](C)CO)C(=O)c2cc(NC(=O)CCC(F)(F)F)ccc2O1,inactive
14,COc1ccccc1S(=O)(=O)N[C@H]1CC[C@H](CCNC(=O)C2CC2)O[C@@H]1CO,inactive
15,COc1cc2c(cc1-c1coc3c4c(ccc3c1=O)OC(C)(C)CC4)OCO2,inactive
16,C[C@H](CO)N1C[C@H](C)[C@@H](CN(C)Cc2ccc(C(F)(F)F)cc2)OCCCC[C@H](C)Oc2ccc(NS(=O)(=O)c3cccs3)cc2C1=O,inactive
17,C[C@H](CO)N1C[C@H](C)[C@H](CN(C)Cc2ccc(C(F)(F)F)cc2)OCCCC[C@H](C)Oc2ccc(NC(=O)C3CCCCC3)cc2C1=O,inactive
18,COCC(=O)NC1CCN(C2CCNCC2)CC1,inactive
19,Cc1ccc(S(=O)(=O)Nc2ccc3c(c2)CC(=O)N([C@@H](C)CO)C[C@@H](C)[C@@H](CN(C)Cc2ccc(C(F)(F)F)cc2)O3)cc1,active
20,CC(N)(Cc1ccc(O)c(O)c1)C(=O)O (centres undefined) [listing 2 of 2 here],active
21,COc1ccc(O)c(N)c1,active
22,Cc1ccccc1NC(=O)CC(C)C,inactive
23,COc1cccc(C#Cc2cnc3c(c2)C(=O)N([C@H](C)CO)C[C@@H](C)[C@@H](CN(C)C(=O)C2CCOCC2)O3)c1,inactive
24,C[C@@H]1CN([C@H](C)CO)S(=O)(=O)c2ccc(C#CCN(C)C)cc2O[C@H]1CN(C)C(=O)Nc1ccccc1F,inactive
25,CN1CCN(C(=O)C[C@@H]2CC[C@H]3[C@H](COc4ccc(NC(=O)c5ccc(F)c(F)c5)cc4C(=O)N3C)O2)CC1,inactive

row,SMILES,cytotoxicity call
1,C[C@@H]1CCCCO[C@@H](CN(C)S(=O)(=O)c2ccc(F)cc2)[C@H](C)CN([C@@H](C)CO)C(=O)c2cc(NC(=O)Cc3ccccc3)ccc2O1,inactive
2,C[C@H](CO)N1C[C@H](C)[C@H](CN(C)C(=O)Nc2ccc(F)cc2)OCCCC[C@H](C)Oc2ccc(NC(=O)c3ccccc3)cc2C1=O,inactive
3,O=C1CCC(=O)NCC/C=C/CCN1,inactive
4,CN(C)CCCNC(=O)C[C@@H]1CC[C@H]2[C@@H](COc3ccc(NS(C)(=O)=O)cc3C(=O)N2C)O1,inactive
5,COc1ccc(S(=O)(=O)Nc2ccc3c(c2)CC(=O)N([C@@H](C)CO)C[C@@H](C)[C@H](CN(C)Cc2ccc(C(=O)O)cc2)O3)cc1,inactive
6,O=C(C[C@H]1C[C@@H]2c3cc(NC(=O)NC4CCCC4)ccc3O[C@@H]2[C@@H](CO)O1)NCc1ccc2c(c1)OCO2,inactive
7,C[C@H]1CCCCO[C@H](CN(C)C(=O)Nc2cccc3ccccc23)[C@@H](C)CN([C@@H](C)CO)C(=O)c2cc(NC(=O)NC3CCCCC3)ccc2O1,inactive
8,O=C(C[C@H]1CC[C@@H]2[C@H](COC[C@H](O)CN2C(=O)c2ccccc2F)O1)N1CCN(c2ccccc2)CC1,inactive
9,CCc1nc2ccc(C(=O)N3CCN(S(=O)(=O)CC)CC3)cn2c1N(C=O)Cc1ccc(OC)cc1,inactive
10,C[C@@H]1CN([C@@H](C)CO)C(=O)c2cc(NC(=O)Nc3ccc(C(F)(F)F)cc3)ccc2O[C@@H]1CN(C)C(=O)Nc1cccc2ccccc12,inactive
11,C[C@H]1CN([C@@H](C)CO)S(=O)(=O)c2ccc(C#Cc3ccccc3)cc2O[C@H]1CN(C)C(=O)CN(C)C,active
12,C[C@H](CO)N1C[C@H](C)[C@@H](CN(C)C(=O)NC2CCCCC2)Oc2c(NS(=O)(=O)c3cn(C)cn3)cccc2C1=O,inactive
13,NNc1ccc2[nH]c(=O)[nH]c2c1,inactive
14,COc1cc(C=CC(=O)C=C(O)C=Cc2ccc(O)c(OC)c2)ccc1O,active
15,O=C1CCc2cc(OCCCCc3nnnn3C3CCCCC3)ccc2N1,inactive
16,C[C@H]1CN([C@@H](C)CO)S(=O)(=O)c2ccc(C#CC3(O)CCCC3)cc2O[C@@H]1CN(C)C(=O)Cc1ccccc1,inactive
17,O=C1c2c(O)cccc2C(C2OC(CO)C(O)C(O)C2O)c2cc(CO)cc(O)c21 (centres undefined),active
18,C[C@@H]1CN([C@@H](C)CO)C(=O)Cc2cc(NC(=O)Cc3cn(C)c4ccccc34)ccc2O[C@@H]1CN(C)Cc1ccc(-c2ccccc2)cc1,active
19,COc1ccccc1-c1cccc(-c2nc(C(=O)Nc3nccs3)cc3c2[C@H](CCO)N(C(=O)CC2CC2)C3)c1,inactive
20,C[C@@H]1CN([C@H](C)CO)C(=O)c2c(c3ccccc3n2C)-c2ccccc2CO[C@@H]1CN(C)Cc1cccc2c1OCCCO2,inactive
21,CC(=O)N1CCc2n[nH]c(C(=O)N3CCOCC3)c2C1,inactive
22,COc1ccc(S(=O)(=O)N(C)C[C@H]2OCCCC[C@H](C)Oc3ccc(NC(=O)Nc4ccccc4)cc3C(=O)N([C@@H](C)CO)C[C@H]2C)cc1,inactive
23,Cc1ccc(S(=O)(=O)N(C)C[C@H]2Oc3ccc(NS(=O)(=O)c4cn(C)cn4)cc3CC(=O)N([C@@H](C)CO)C[C@@H]2C)cc1,inactive
24,C[C@H](CO)N1C[C@H](C)[C@@H](CN(C)Cc2ccc(C(=O)Nc3ccccc3N)cc2)Oc2ccc(NC(=O)CCC(F)(F)F)cc2CC1=O,inactive
